In PubChem BioAssay AID605 (National Center for Advancing Translational Sciences (NCATS), 2007):
Out of some 71,000 compounds screened, about 35 (0.05%) were called active. The call rests on the fitted dose curve; in most records, active means well fitted curve in the direction sought with a large enough effect; inconclusive means small, poorly fitted or top-dose-only effect, or effect the other way; inactive means flat fitted curve, though single readings scatter. Not all results are given here.

molecular target: tRNA threonylcarbamoyladenosine biosynthesis protein TsaE (Escherichia coli (strain K12)) (UniProt P0AF67); assay: qHTS Assay for Inhibitors of YjeE; conditions: purified YjeE enzyme, qHTS inhibition assay
Protocol: NIH Molecular Libraries Screening Centers Network [MLSCN]
NIH Chemical Genomics Center [NCGC]
Assay Provider: Eric Brown, McMaster University
YjeE is an essential E.coli protein of unknown function that binds adenosine diphosphate (ADP). A complex of YjeE and BODIPY Texas Red-labeled ADP probe (Invitrogen, catalog number A22359) is incubated with library members. Inhibitors of YjeE-ADP binding are detected by a decrease in the fluorescence polarization (FP) of the fluorophore. Purified YjeE was supplied by Chand Mangat and Eric Brown, McMaster University.
NCGC Assay Protocol Summary:
2 uM probe/10 uM YjeE in columns 1, 2, 5-48. Titration of ADP control (from 40 mM, then 1:2) pin-transferred to top half of column 2. Column 1 and bottom half of column 2 are neutral.
Two and a half uL of reagents were dispensed to 1536-well Greiner black plates. Compounds and controls (20 nL) were transferred via Kalypsys PinTool. The plates were incubated for 15 min at room temperature, and then read on ViewLux (Perkin-Elmer) High-throughput CCD imager using BODIPY polarization filter set and 30 seconds exposure time. During dispense, reagent bottle was kept submerged into 4 deg C water bath and all liquid lines were covered with aluminum foil to minimize probe and protein degradation.
Keywords: NIH Roadmap, MLSCN, MLI, MLSMR, qHTS, NCGC, YjeE

outcome, inactive:
CCCCC(CC)CN (stereo not given), Cc1ccccc1Nc1nc(N)nc(CN2CCN(c3ccccn3)CC2)n1, COc1c(F)c(F)c(-c2csc(N)n2)c(F)c1F, COC(=O)[C@H]1C[C@@H]1[C@H](NC(=O)Oc1ccc(F)cc1)c1ccccc1, COC(=O)C(C)C1Sc2ccccc2NC1=O (stereo not given), CC(C)(CNCC(O)c1ccccc1)N1CCOCC1 (stereo not given), Cc1cnc(CNc2ncncc2-c2ccccc2Cl)cn1, COc1ccc(C2C3=C(OC(C)=O)c4ccccc4C3=Nc3c2c(=O)n(C)c(=O)n3C)cc1 (stereo not given), Cn1c(-c2ccc(C(=O)c3ccccc3)s2)nc2ccccc21, COc1ccccc1-c1nc(C(F)(F)F)c(OC)o1, Nc1nc(N)c2[nH]c(CNc3ccc(C(=O)O)cc3)nc2n1, CCCc1nc2ccccc2c(=O)n1/N=C/c1ccc(O)c(O)c1, CC(C)[C@@H](CC(=O)N[C@@H]1CCNC[C@H]1C(=O)N[C@H](CC(=O)N[C@@H](CCC(=O)O)CC(=O)O)Cc1ccccc1)NC(=O)C[C@H](CO)NC(=O)[C@@H]1CNCC[C@H]1N, COc1ccc2nc(NC3=NCN(CC4CCCO4)CN3)nc(C)c2c1 (stereo not given), Cc1cc(OCC(=O)O)c(Cl)cc1Cl, Cc1cc(NC(=O)COC(=O)c2ccc(F)c(S(=O)(=O)N3CCOCC3)c2)no1, COc1ccc(C(=O)CSc2nccc(=O)[nH]2)cc1, CCOC(=O)c1ccc(NC(=O)CS(=O)(=O)c2cn(CC)c3ccccc23)cc1, Cc1cc(=O)[nH]c(SCC(N)=O)c1C#N, CSCCC(NC(=O)c1ccc(=O)n(C)n1)c1nc2ccccc2[nH]1 (stereo not given), O=C(NCc1ccc(Cl)cc1)c1cc2c(nc3sccn32)s1, CC(C)(C)NCC[C@@H](O)c1cc(C(F)(F)F)nc2c(C(F)(F)F)cccc12, COc1nc(Oc2ccc(=O)n(C)n2)nc(N(C)C)n1, CCCCNC(=O)CSc1nccn1Cc1ccccc1, C1CCC2OC2C1 (stereo not given), O=c1c(-c2cc(F)cc(F)c2)nc2cnc(Oc3ccccc3)nc2n1C[C@H]1CCCO1, CCOC(=O)c1ccc(NC(=O)CSc2nnc(COc3ccccc3OC)n2C)cc1, C[C@]1(C(=O)NCCc2c[nH]c3ccccc23)C=C[C@@H](Cc2ccccc2)N1C(=O)c1ccccc1, N#Cc1ccc(C(c2nnnn2CCc2ccccc2)N2CCCCCC2)cc1 (stereo not given), COc1ccc(N2C(=O)C3CCCN3C2c2cccs2)cc1 (stereo not given), COc1ccc(C)cc1S(=O)(=O)NC1CCCCC1, O=C1c2oc3ccccc3c(=O)c2C(c2cccc(O)c2)N1c1ccccn1 (stereo not given), CC(=O)CC(C)C, COC(=O)N1CCC2(CCCN(Cc3ccccc3OC)C2)CC1, COc1ccc(OC)c(Nc2nc(-c3ccc(O)c(O)c3)cs2)c1, FC(F)(F)c1ccccc1-c1cc(NCc2ccccc2)ncn1, CN1[C@@H]2CC[C@H]1CC(NC(=O)c1nn(C)c3ccccc13)C2 (stereo not given in full), C[C@]12CC[C@@H]3C(=CCc4cc(O)ccc43)[C@@H]1CCC2=O, Cc1cc(=O)n(C)c(=O)n1CCCNc1ccccc1, CC(C)c1ccc2c([Si](C)(C)C)c3c(nc2c1)-c1cccc(=O)n1C3, COc1ccc(N2C(=O)CCC(C(=O)N(C)C3CCCCC3)C2c2ccc(OC)c(OC)c2)cc1 (stereo not given), C[N+](C)(CCCCCC[N+](C)(C)CCCN1C(=O)c2cccc3cccc(c23)C1=O)CCCN1C(=O)c2cccc3cccc(c23)C1=O, COc1ccc(Cl)cc1S(=O)(=O)N1CCN(CC(=O)C(C)(C)C)CC1, CN1CCN(S(=O)(=O)c2ccc3[nH]cc(C(=O)O)c(=O)c3c2)CC1, Cc1ccc(C)c(N2CCN(C(=O)CCc3nc4ccccc4[nH]3)CC2)c1, O=Cc1c(Cl)cccc1Cl, COc1cccc(N(CC(=O)Nc2cccc(N(C)S(C)(=O)=O)c2)S(C)(=O)=O)c1, COc1ccccc1NC1=NC2(CCCC2)N=C(N)N1, CCOc1ccc2[nH]c(=O)c(C(c3nnnn3CCOC)N3CCOCC3)cc2c1 (stereo not given), COC(=O)C1(C)C=CC2(CCCCC2)N1C(C)=O (stereo not given), CC/C=C/C/C=C/C/C=C/CCCCCCCC(=O)OCC, O=C(OC(C(=O)NC1CCCC1)c1ccc(F)cc1)c1ccno1 (stereo not given), O=c1cnc2cnc(Nc3ccccc3)nc2n1Cc1ccc(F)cc1, COCCn1c(SCC(=O)Nc2cc(Cl)ccc2OC)nc2c(c1=O)SC(C)C2 (stereo not given), C=C(C)c1cccc(C(C)(C)NC(=O)N2CCN(c3ncccn3)CC2)c1, O=C(Cl)c1ccccc1[N+](=O)[O-], CCOC(=O)CN(C(=O)CN1CCOCC1)c1ccc(Br)cc1, CC(C)NC(=O)N1CC[C@@]2(CCCN(C(=O)c3ccco3)C2)C1, S=c1[nH]nc(SCc2ccccc2Cl)c2[nH]cnc12, CSc1cccc(NC(=O)CSc2ccccc2)c1, Cc1ccc2oc(=O)c3cnn(CC(=O)N4CCN(c5ccccn5)CC4)c3c2c1, O=C(CNS(=O)(=O)c1cccc(C(F)(F)F)c1)Nc1ccccc1F, COC(=O)[C@@]1(Cc2ccccc2)[C@H]2c3cc(C(=O)N4CCCC4)n(Cc4ccc(C)o4)c3C[C@H]2CN1C(=O)c1ccccc1, COc1ncc2nc(-c3ccc(Cl)cc3)c(=O)n(C)c2n1, CC(c1ccco1)N(C(=O)c1ccc(S(=O)(=O)N2CCCCC2)cc1)c1ccccn1 (stereo not given), CC(C)NS(=O)(=O)c1ccc(OCC(=O)Nc2ccc3c(c2)OCCO3)cc1, Cc1ccc(-n2c(SCC(=O)Nc3ccc4c(c3)OCO4)nnc2-c2ccoc2C)cc1, CCOC(=O)NC(C(F)(F)F)(C(F)(F)F)P(=O)(c1ccccc1)c1ccccc1, CCCC(=O)N1c2ccc(-c3csc(N)n3)cc2CC1C (stereo not given), Cc1ccc(O)c(NC(=O)COc2cc(C)ccc2C)c1, COc1ccc(-c2nc3cnc(N(C)C)nc3n(Cc3cccs3)c2=O)cc1, O=C(Cl)c1ccc([N+](=O)[O-])cc1, Cc1cc(C)cc(N)c1, CCOC(=O)N1CCN(C(=O)C2CC(c3ccc(F)cc3)=NO2)CC1 (stereo not given), Cc1ccc2c(c1)N(CC(=O)N1CCCc3ccccc31)C(=O)C(C)O2 (stereo not given), CCOc1cccc(/C(O)=C2/C(=O)C(=O)N(CCOC)C2c2ccncc2)c1 (stereo not given), CC1CC(C)CN(CC(=O)Nc2ccc(S(N)(=O)=O)cc2)C1 (stereo not given), CN(c1ccc(C(=O)N2CCc3ccccc3C2)cc1)S(C)(=O)=O, COc1ccccc1N1CCN(C(=O)c2cc3c(-c4ccc(Cl)cc4)nn(C)c3s2)CC1, Cn1c(CC(=O)Nc2ccccc2)nnc1SCC(=O)c1ccccc1, Cc1nnc(NC2=NCCCCC2)o1, Cn1cc(-c2nc3cnc(N4CCNCC4)nc3n(CCc3ccccc3)c2=O)c2ccccc21, COc1cccc(Nc2ncc3ncc(=O)n(C4CC4)c3n2)c1, CNC(=O)C1(C)C=CC2(CCCCC2)N1C(C)=O (stereo not given), COc1ccccc1CNc1ncnc2ccc(-c3ccc4c(c3)OCO4)cc12, COC(=O)[C@@]1(Cc2ccc(OC)cc2)[C@H]2c3cc(C(=O)N4CCCC4)n(Cc4ccc(OC(F)(F)F)cc4)c3C[C@H]2CN1C(=O)c1ccccc1, O=C(O)c1cccc(S(=O)(=O)NCCO)c1, COc1ccc(N)c(C)c1, O=C(Cn1ccc(=O)[nH]c1=O)Nc1ccc(C(=O)O)c(O)c1, COc1ccc(CC(=O)Nc2c3c(nn2-c2cccc(Cl)c2)CS(=O)C3)cc1 (stereo not given), COCCCN1C(=O)C(=O)/C(=C(/O)c2ccc3c(c2)CC(C)O3)C1c1cccnc1 (stereo not given), Cn1cc(-c2nc3cncnc3n(-c3ccccc3)c2=O)c2ccccc21, Cc1cc(Cl)c(S(=O)(=O)NCCC(=O)O)cc1OCC(N)=O, Cc1ccnc(SCCn2c(Br)nc3c2c(=O)[nH]c(=O)n3C)n1, CC(=NCc1ccc2c(c1)OCO2)C1=C(O)c2ccccc2C1=O, Cc1ccc2c(c1)sc1ncc(NC(=O)c3ccccc3)c(=O)n12, CCCCOc1ccc(Cl)cc1CSc1nncn1N, CCN(Cc1cc2cc(C)ccc2[nH]c1=O)S(=O)(=O)c1ccccc1, CSCC[C@H](NC(=O)NCCc1ccc(F)cc1)C(=O)O, O=C(Cn1cc2c(n1)CCCCC2)NCCN1CCOCC1, CC(=O)Nc1ccc(NC(=O)CN2CCCC(C)C2)c(Cl)c1 (stereo not given), COCCn1c(=O)c(-c2cccc(F)c2)nc2cncnc21, Oc1cc2c(cc1O)CN(C(=S)NCCc1ccc(Cl)cc1)CCC2, CN=C(NC#N)NCCSCc1nc[nH]c1C, COC(=O)c1nc(NC(=O)c2ccc(Cl)cc2)n[nH]1, NC(=O)CCCC1=NS(=O)(=O)c2ccccc2N1, COC(=O)c1c(NC(=O)CSc2nncs2)sc2c1CCCCC2, CC(=O)N(CC1CCCO1)C1(C(=O)NC2CCCC2)CCCCC1 (stereo not given), COc1ccc2[nH]cc(CCNc3nc(-c4cccc(NS(C)(=O)=O)c4)nc4ccccc34)c2c1, CCCCCN(C(=O)NC(=O)Nc1ccccc1OC)S(C)(=O)=O
